Assay results as given in PubChem BioAssay (NCATS).
Inconclusive results are not listed. Activity calls are given as the source filed them. Calls come from the whole dose curve; as a rule, active = well fitted curve in the direction sought with a large enough effect; inconclusive = small, poorly fitted or top-dose-only effect, or another doubt; inactive = no such curve, though single readings can be large; an effect the other way counts as inactive or inconclusive.

Legend:
[1] = Quantitative High-Throughput drug screen in 47 multiple myeloma cell lines against the NCATS MIPE library collection: JIM3_ECACC cell viability assay (AID 1918963; note: nearly all actives have a fitted effect of over 35% in size; note: potency is the fitted concentration of half-maximal effect)
Method in brief: (§1)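 Relative luminescence from CellTiter-Glo served as the viability signal, referenced to DMSO-treated (100%) and cell-free medium (0%) controls. Treatment lasted 48 hours at 37C with 500 cells per well.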

[2] = Quantitative High-Throughput drug screen in 47 multiple myeloma cell lines against the NCATS MIPE library collection: JJN3_DSMZ cell viability assay (AID 1918966; note: nearly all actives have a fitted effect of over 50% in size; note: potency is the fitted concentration of half-maximal effect)
Method in brief: (§2)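 Myeloma cell lines, 500 cells per well, exposed to MIPE 4.0 library compounds for 48 h at 37C, 5% CO2. Viability from ATP by CellTiter-Glo luminescence; normalised to DMSO (100%) and media-only (0%) wells.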

[3] = Quantitative High-Throughput drug screen in 47 multiple myeloma cell lines against the NCATS MIPE library collection: H1112_PLB cell viability assay (AID 1918967; note: nearly all actives have a fitted effect of over 30% in size; note: potency is the fitted concentration of half-maximal effect)
Method in brief: as §2

[4] = Quantitative High-Throughput drug screen in 47 multiple myeloma cell lines against the NCATS MIPE library collection: Karpas25_ECACC cell viability assay (AID 1918968; note: nearly all actives have a fitted effect of over 35% in size; note: potency is the fitted concentration of half-maximal effect)
Method in brief: as §2

[5] = Quantitative High-Throughput drug screen in 47 multiple myeloma cell lines against the NCATS MIPE library collection: KMS12PE_JCRB cell viability assay (AID 1918972); note: nearly all actives have a fitted effect of over 30% in size; note: potency is the fitted concentration of half-maximal effect; for viability: series mostly up to about 46 µM
Method in brief: as §1

[6] = Quantitative High-Throughput drug screen in 47 multiple myeloma cell lines against the NCATS MIPE library collection: KMS26_JCRB cell viability assay (AID 1918975); note: nearly all actives have a fitted effect of over 45% in size; note: potency is the fitted concentration of half-maximal effect
Method in brief: (§3)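 Myeloma cells (500 per well) were exposed to MIPE 4.0 compounds by pin transfer and incubated 48 hours at 37C, 5% CO2. Viability was read as ATP by CellTiter-Glo luminescence, normalised to DMSO (100%) and media-only (0%) wells.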

[7] = Quantitative High-Throughput drug screen in 47 multiple myeloma cell lines against the NCATS MIPE library collection: MMM1_PLB cell viability assay (AID 1918976); note: nearly all actives have a fitted effect of over 35% in size; note: potency is the fitted concentration of half-maximal effect
Method in brief: (§4)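 Readout: median RLU from CellTiter-Glo after 5 min at room temperature. Preceding step was 48 h drug treatment of 500 cells/well at 37 °C, 5% CO2, with DMSO-only and media-only control wells.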

[8] = Quantitative High-Throughput drug screen in 47 multiple myeloma cell lines against the NCATS MIPE library collection: NCIH929_DSMZ cell viability assay (AID 1918978); note: nearly all actives have a fitted effect of over 35% in size; note: potency is the fitted concentration of half-maximal effect
Method in brief: as §4

[9] = Quantitative High-Throughput drug screen in 47 multiple myeloma cell lines against the NCATS MIPE library collection: OCIMY1_PLB cell viability assay (AID 1918979); note: nearly all actives have a fitted effect of over 35% in size; note: potency is the fitted concentration of half-maximal effect; for viability: series mostly up to about 46 µM
Method in brief: as §4

[10] = Quantitative High-Throughput drug screen in 47 multiple myeloma cell lines against the NCATS MIPE library collection: MM1R_ATCC cell viability assay (AID 1918981); note: nearly all actives have a fitted effect of over 35% in size; note: potency is the fitted concentration of half-maximal effect
Method in brief: as §4

[11] = Quantitative High-Throughput drug screen in 47 multiple myeloma cell lines against the NCATS MIPE library collection: JIM1_ECACC cell viability assay (AID 1918964)
Method in brief: as §2

[12] = Quantitative High-Throughput drug screen in 47 multiple myeloma cell lines against the NCATS MIPE library collection: KMS27_JCRB cell viability assay (AID 1918970); note: nearly all actives have a fitted effect of over 30% in size
Method in brief: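 Each line is seeded at 500 cells per well and treated with library compounds for 48 hours under 37 °C, 5% CO2. CellTiter-Glo is then added for 5 min at room temperature before median relative luminescence is recorded.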

[13] = Quantitative High-Throughput drug screen in 47 multiple myeloma cell lines against the NCATS MIPE library collection: MOLP8_DSMZ cell viability assay (AID 1918977); note: nearly all actives have a fitted effect of over 45% in size; note: potency is the fitted concentration of half-maximal effect
Method in brief: as §4

[14] = Quantitative High-Throughput drug screen in 47 multiple myeloma cell lines against the NCATS MIPE library collection: INA6_PLB cell viability assay (AID 1918965; note: nearly all actives have a fitted effect of over 55% in size; note: potency is the fitted concentration of half-maximal effect)
Method in brief: as §1

[15] = Quantitative High-Throughput drug screen in 47 multiple myeloma cell lines against the NCATS MIPE library collection: MM1S_ATCC cell viability assay (AID 1918980); note: potency is the fitted concentration of half-maximal effect; nearly all actives have a fitted effect of over 45% in size
Method in brief: as §4

[16] = Quantitative High-Throughput drug screen in 47 multiple myeloma cell lines against the NCATS MIPE library collection: KMS12BM_JCRB cell viability assay (AID 1918971); note: nearly all actives have a fitted effect of over 35% in size; note: potency is the fitted concentration of half-maximal effect
Method in brief: as §3

[17] = Quantitative High-Throughput drug screen in 47 multiple myeloma cell lines against the NCATS MIPE library collection: KMS20_JCRB cell viability assay (AID 1918973); note: nearly all actives have a fitted effect of over 45% in size; note: potency is the fitted concentration of half-maximal effect
Method in brief: as §2

[18] = Quantitative High-Throughput drug screen in 47 multiple myeloma cell lines against the NCATS MIPE library collection: KHM11_PLB cell viability assay (AID 1918962)
Method in brief: as §1

Measured: Potency

CC(C)[C@H](N)C(=O)OCCOCn1cnc2c(=O)[nH]c(N)nc21
inactive: [1] | [2] | [3] | [4] | [6] | [7] | [8] | [9] | [10]
active: [5] 23.5 µM

C[C@]12CCC(=O)C=C1CC[C@@H]1[C@H]2[C@@H](O)C[C@@]2(C)[C@H]1CC[C@]2(O)C(=O)CO
inactive: [11] | [12] | [13] | [9]
active: [4] 5.9 µM

O=C1c2ccccc2-c2n[nH]c3cccc1c23
active: [14] 20.9 µM | [15] 14.8 µM
inactive: [3] | [9]

O=C1CCc2ccc(OCCCCN3CCN(c4cccc(Cl)c4Cl)CC3)cc2N1
active: [1] 14.8 µM | [2] 18.7 µM | [4] 16.6 µM | [16] 11.8 µM | [5] 5.26 µM | [7] 20.9 µM
inactive: [11] | [9]

CCN(CC)C(=S)SSC(=S)N(CC)CC
active: [1] 0.001 µM | [14] 0.001 µM | [2] 0.0166 µM | [3] 0.001 µM | [4] 0.001 µM | [16] 0.0093 µM | [17] 0.001 µM | [6] 0.0105 µM | [7] 0.0187 µM | [13] 0.0093 µM | [9] 0.0235 µM | [15] 0.0093 µM | [10] 0.0093 µM

O=c1ccc2ccc(O)c(O)c2o1
active: [18] 11.8 µM | [2] 16.6 µM | [4] 3.32 µM | [16] 18.7 µM | [17] 16.6 µM | [7] 7.43 µM | [15] 4.18 µM
inactive: [9]

CCOC(=O)C1=C[C@@H](OC(CC)CC)[C@H](NC(C)=O)[C@@H](N)C1
not listed: [1] | [2] | [7] | [11] | [15] | [16] | [18]
inactive: all other assays above

COc1cc(C(C)=O)ccc1OCCCN1CCC(c2noc3cc(F)ccc23)CC1
inactive: [1] | [3] | [13] | [9]
active: [14] 14.8 µM | [4] 1.87 µM | [5] 20.9 µM | [17] 16.6 µM | [6] 0.0074 µM | [7] 18.7 µM | [10] 16.6 µM

CCCOc1ccc2nc(NC(=O)OC)[nH]c2c1
active: [14] 0.0105 µM | [2] 5.26 µM | [4] 0.105 µM | [16] 0.0066 µM | [6] 1.05 µM | [7] 1.32 µM | [10] 0.0083 µM

NCCCCNCCCN
active: [1] 18.7 µM | [14] 11.8 µM | [2] 2.96 µM | [4] 18.7 µM | [16] 20.9 µM | [17] 18.7 µM | [6] 3.72 µM | [7] 10.5 µM | [13] 4.18 µM | [9] 10.5 µM | [15] 3.32 µM | [10] 2.96 µM

COc1ccccc1N1CCN(CCN(C(=O)C2CCCCC2)c2ccccn2)CC1
inactive: [1] | [4] | [16] | [6] | [13] | [9]
active: [14] 3.72 µM | [5] 18.7 µM | [17] 5.26 µM | [8] 8.33 µM

CC1Cc2ccccc2N1NC(=O)c1ccc(Cl)c(S(N)(=O)=O)c1 (stereo not drawn)
active: [15] 16.6 µM
not listed: [2] | [6] | [7] | [8] | [11] | [17] | [18]
inactive: all other assays above

CN1CCC(=C2c3ccccc3CCc3sccc32)CC1
active: [14] 16.6 µM | [5] 23.5 µM
inactive: [3] | [13] | [8] | [10]

CC1(C)CCC(C)(C)c2cc(NC(=O)c3ccc(C(=O)O)cc3)ccc21
active: [14] 18.7 µM | [3] 10.5 µM | [4] 20.9 µM | [5] 20.9 µM | [8] 14.8 µM | [15] 16.6 µM | [10] 13.2 µM
inactive: [11] | [9]

CC(C)c1ccc2oc3nc(N)c(C(=O)O)cc3c(=O)c2c1
inactive: [11] | [14] | [2] | [3] | [4] | [12] | [5] | [8] | [10]

CC(C)(S)[C@@H](N)C(=O)O
inactive: [1] | [11] | [2] | [3] | [5] | [6] | [13] | [8] | [9]
